Results as given in PubChem BioAssay (NCI).
This is part of a sample that, as a whole, favours compounds with a hit. Of some 83,000 tested, about 20% had one in any assay.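 Cell lines were cultured in 96-well plates, exposed to a single compound concentration, and assessed for percent growth 48 hours later.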 Values without a mark were called inactive. The source made the active and inactive calls. How the source made its calls: active means growth percent below 10; inactive means the rest.

Assays:
Assay in all cases: NCI-60 one-dose screen, 48 h (100 = growth as untreated, 0 = no growth, -100 = all killed)
Conditions in all cases: 10 µM unless noted
[1] = test system: SK-MEL-2 melanoma
[2] = test system: EKVX NSCLC
[3] = test system: SN12C renal
[4] = test system: UO-31 renal
[5] = test system: TK-10 renal
[6] = test system: ACHN renal
[7] = test system: CAKI-1 renal
[8] = test system: A498 renal
[9] = test system: CCRF-CEM leukemia
[10] = test system: MOLT-4 leukemia
[11] = test system: SR leukemia
[12] = test system: RPMI-8226 leukemia
[13] = test system: OVCAR-8 ovarian
[14] = test system: OVCAR-5 ovarian
[15] = test system: OVCAR-4 ovarian
[16] = test system: SK-OV-3 ovarian
[17] = test system: IGROV1 ovarian
[18] = test system: OVCAR-3 ovarian
[19] = test system: HS 578T breast
[20] = test system: NCI/ADR-RES ovarian

| SMILES | growth [1] | growth [2] | growth [3] | growth [4] | growth [5] | growth [6] | growth [7] | growth [8] | growth [9] | growth [10] | growth [11] | growth [12] | growth [13] | growth [14] | growth [15] | growth [16] | growth [17] | growth [18] | growth [19] | growth [20] |
| --- | --- | --- | --- | --- | --- | --- | --- | --- | --- | --- | --- | --- | --- | --- | --- | --- | --- | --- | --- | --- |
| Cc1nn(-c2nc(-c3cc4ccccc4oc3=O)cs2)c(C)c1N=Nc1ccccc1 | 113% | 99.8% | 103% | 79.3% | 112% | 108% | 89.2% | 100% | 105% | 100% | 90.4% | 101% | 106% | 106% | 102% | 110% | 105% | 101% | 108% | 104% |
| COC(=O)c1[nH]nc(OC)c1C1(C(C#N)c2nc3ccccc3s2)CCCc2ccccc21 (centres undefined) | 88.7% | 88.5% | 86% | 72.4% | 139% | 89.1% | 94.5% | 109% | 96.5% | 102% | 99.8% | 94.7% | 100% | 80.3% | 103% | 87% | 79% | 98.6% | 99.2% | 101% |
| C=C(C)[C@@H]1CC[C@]2(C(=O)O)CC[C@]3(C)[C@H](CC[C@@H]4[C@@]5(C)CCC(N)C(C)(C)[C@@H]5CC[C@]43C)[C@@H]12 (some centres undefined) | 93% | 67.6% | -7.83% (active) | 63.4% | 47.8% | 8.7% (active) | 48.6% | 78.1% | -8.42% (active) | 25.7% | -8.86% (active) | -33.6% (active) | 20.8% | 96.6% | 36.8% | 106% | 74.4% | -31.5% (active) | 93.1% | 69.7% |
| O=C(N/N=C/c1ccc(O)cc1O)c1cccc(Nc2ccnc(C(F)(F)F)c2)c1 | 60.7% | 28% | 25% | 34.7% | 42.6% | 30.3% | 40.3% | 44.9% | 6.22% (active) | 12.2% | 21.7% | 30.8% | 22.7% | 47.8% | 39.9% | 25.1% | 34.2% | 32% | 44.8% | 49.6% |
| Nc1n[nH]c2cccc(C#Cc3cccc(C(=O)Nc4ccc(CN5CCOCC5)c(C(F)(F)F)c4)c3)c12 | 23.3% | 63.4% | 54.8% | 22.3% | 76.2% | 24.8% | 73.4% | 67.5% | 20.7% | 16.9% | 36.1% | 16.4% | 12.5% | 41.2% | 47.2% | 88.8% | 18.6% | 60.5% | 29.5% | 18.4% |
| Cc1ccc(C(=O)Nc2nc3c(s2)CN(Cc2ccccc2)CC3)cn1 | 93% | 90.4% | 89.7% | 80.5% | 89.4% | 100% | 65.2% | 89.9% | 85.5% | 95.6% | 64% | 77.8% | 95.7% | 103% | 78.7% | 89.2% | 82.4% | 88.1% | 98.3% | 70.5% |
| CCCCCCCCN(CCCCCCCC)CC(O)c1cc(Cl)ccc1OC (centres undefined) | 80.1% | 59.9% | 75.4% | 52.3% | 96.4% | 71.5% | 62.3% | 54.8% | 92.8% | 79.3% | 14.5% | 41.5% | 87.9% | 72.6% | 66.9% | 78.1% | 84.9% | 91.9% | 69.1% | 82.6% |
| c1ccc(-c2cc(-c3cc(-c4ccccc4)on3)no2)cc1 | 20.5% | 121% | 92.9% | 92.1% | 104% | -3.89% (active) | 35.5% | 97.6% | 81.9% | 63.7% | 61.6% | 88.1% | 74.6% | 77.1% | 96.7% | 109% | 63.6% | 127% | 116% | 69.7% |
| CCCCC#Cc1c(/C=C(\CCCC)SCC)n(C)c(=O)[nH]c1=O | 67.1% | 104% | 101% | 90.9% | 104% | 101% | 102% | 72% | 95% | 62.1% | 93.4% | 85.5% | 76.8% | 99.3% | 90.7% | 106% | 73.6% | 88.5% | 95.9% | 95.6% |
| Cc1ccc(Cc2cnc(NC(=O)c3cc(C)oc3C)s2)cc1 | 85.6% | 57.4% | 86.9% | 61.2% | 63.6% | 70.4% | 38.4% | 84.4% | 70.8% | 60.2% | 29.7% | 73.6% | 87.7% | 67.6% | 70.2% | 84.3% | 62% | 81.4% | 82.9% | 67.4% |
| O=C(CCl)n1nnnc1Cc1ccccc1 | 86.9% | 105% | 92.2% | 74.3% | 88.1% | 95.1% | 92.4% | 109% | 86.3% | 94.2% | 93.5% | 96.3% | 91.1% | 95.9% | 105% | 93.6% | 107% | 112% | 121% | 101% |
| O=S(=O)(O)c1ccc(N=Nc2ccc(N=Nc3cccc4ccccc34)c(S(=O)(=O)O)c2)cc1 | 99.8% | 97% | 102% | 84.1% | 112% | 97.8% | 97% | 90.1% | 101% | 108% | 99.4% | 108% | 101% | – | 93.2% | 85.4% | 96.3% | 103% | 104% | 103% |
